Reference: PubChem BioAssay (NCATS)
“And” between values parts separate entries of the source, which are not always exact repeats. Equal entries are not always repeated. Inconclusive results are not listed. The source made the active and inactive calls. Calls follow the shape of the dose curve; as a rule, active = well fitted curve in the direction sought with a large enough effect; inconclusive = small, poorly fitted or top-dose-only effect, or another doubt; inactive = no such curve, though single readings can be large; an effect the other way counts as inactive or inconclusive.

What was measured:
[1] = qHTS of pediatric cancer cell lines to identify multiple opportunities for drug repurposing: Primary screen for LAN-5 cells (AID 1347100)
Method in brief: (§1)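 Cells (500-1,000/well) in growth media were settled 5 h at 37 degrees C, then given compounds for 48 h. Viability was read as CellTiter-Glo luminescence. Primary runs used MIPE at 11 points (0.78 nM-46 µM) and NPC at 8 points (0.59 nM-46 µM); follow-ups used 11 points.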

[2] = qHTS of pediatric cancer cell lines to identify multiple opportunities for drug repurposing: Primary screen for BT-12 cells (AID 1347101); also: nearly all actives have a fitted effect of over 25% in size
Method in brief: (§2)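 Cells (500-1,000/well) rested 5 h, then received compounds for 48 h; metabolically active cells were measured by CellTiter-Glo luminescence. Final concentrations spanned up to 46 µM (MIPE, 11-point) or 0.59 nM-46 µM (NPC, 8-point) in primary screens, 11-point in follow-ups.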

[3] = qHTS of pediatric cancer cell lines to identify multiple opportunities for drug repurposing: Primary screen for Rh18 cells (AID 1347102); also: nearly all actives have a fitted effect of over 65% in size
Method in brief: as §1

[4] = qHTS of pediatric cancer cell lines to identify multiple opportunities for drug repurposing: Primary screen for MG 63 (6-TG R) cells (AID 1347105); also: nearly all actives have a fitted effect of over 50% in size
Method in brief: (§3)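 ATP-based luminescence (CellTiter-Glo) quantifies viability after a 48-hour exposure. Compounds are dosed across 8 or 11 final concentrations; DMSO and 2.3 µM bortezomib serve as controls.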

[5] = qHTS of pediatric cancer cell lines to identify multiple opportunities for drug repurposing: Primary screen for control Hh wild type fibroblast cells (AID 1347106); also: nearly all actives have a fitted effect of over 55% in size
Method in brief: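 Viability after 48 h compound treatment at 37C, 500-1,000 cells/well, read as ATP luminescence with CellTiter-Glo. Primary screens used 11-point (MIPE, 0.78 nM-46 µM) or 8-point (NPC, 0.59 nM-46 µM) final concentrations; follow-up screens used 11-point dilutions.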

[6] = qHTS of pediatric cancer cell lines to identify multiple opportunities for drug repurposing: Primary screen for Rh30 cells (AID 1347107); also: nearly all actives have a fitted effect of over 75% in size
Method in brief: as §1

[7] = qHTS of pediatric cancer cell lines to identify multiple opportunities for drug repurposing: Primary screen for RD cells (AID 1347104); also: nearly all actives have a fitted effect of over 55% in size
Method in brief: as §3

[8] = qHTS of pediatric cancer cell lines to identify multiple opportunities for drug repurposing: Primary screen for Rh41 cells (AID 1347108); also: nearly all actives have a fitted effect of over 70% in size
Method in brief: as §3

[9] = qHTS of pediatric cancer cell lines to identify multiple opportunities for drug repurposing: Primary screen for OHS-50 cells (AID 1347103); also: nearly all actives have a fitted effect of over 40% in size
Method in brief: as §2

[10] = qHTS of pediatric cancer cell lines to identify multiple opportunities for drug repurposing: Confirmatory screen for NB1643 cells (AID 1347109); also: nearly all actives have a fitted effect of over 45% in size
Method in brief: as §1

Measured: Potency
Potency is read from the fitted curve at half-maximal effect.

Cc1ccccc1C(C(=O)NC1CCCCC1)N(C(=O)Cn1ccnc1C)c1cccc(F)c1 (stereo not given)
inactive: [1] | [2] | [3] | [4] | [5] | [6]

O=C(NCc1ccccc1)c1csc(Nc2ccncn2)n1
active: [1] 13.2 µM | [2] 19.3 µM | [3] 23.5 µM | [7] 29.6 µM | [4] 23.5 µM | [8] 9.35 µM

O=c1ccn([C@@H]2O[C@H](CO)[C@H](O)[C@H]2O)c(=O)[nH]1
not listed: [2] | [10]
inactive: all other assays above

COc1cccc2c1CCCC2CCCN1CCN(C2CCCCC2)CC1 (stereo not given)
inactive: [4]
active: [1] 26.4 µM | [2] 24.3 µM | [9] 19.3 µM | [7] 26.4 µM

CC[C@]1(O)C[C@@H]2CN(CCc3c([nH]c4ccccc34)[C@@](C(=O)OC)(c3cc4c(cc3OC)N(C)[C@H]3[C@@](O)(C(=O)OC)[C@H](OC(C)=O)[C@]5(CC)C=CCN6CC[C@]43[C@@H]65)C2)C1
active: [1] 0.133 µM | [2] 43.7 nM and 347 nM | [9] 30.9 nM and 138 nM | [7] 21.1 nM and 211 nM | [10] 1.31 µM
inactive: [6]

CN[C@@H](C)C(=O)N[C@H]1CN(C(=O)CC(C)C)CC[C@H]2CC[C@@H](C(=O)NC(c3ccccc3)c3ccccc3)N2C1=O
active: [1] 0.187 µM | [2] 0.485 µM | [9] 0.243 µM
inactive: [5] | [6] | [10]

CC(C(=O)O)c1ccc(-c2ccccc2)c(F)c1 (stereo not given)
inactive: [1] | [2] | [3] | [4]

CC1(C)CCC[C@@]2(C)[C@@H]1CC[C@@]1(C)OC(=O)C[C@H]21
not listed: [5] | [9]
inactive: all other assays above

COCCOc1nc(-c2ccc(Cl)c(Cl)c2)n(-c2ccc(NC(=O)CCl)cc2)n1
inactive: [5]
active: [1] 18.7 µM | [2] 5.44 µM | [9] 6.11 µM

Oc1ccc(C2=Cc3ccc(O)cc3OC2)cc1
inactive: [4] | [5]
active: [1] 2.35 µM | [2] 4.85 µM | [7] 5.26 µM | [6] 11.8 µM | [8] 5.9 µM

Cc1c[nH]c(C=C2C(=O)Nc3ccccc32)c1CCC(=O)O
inactive: [2] | [7] | [4] | [8]
active: [1] 18.7 µM

CC(C)(Cc1ccc2ccccc2c1)NC[C@@H](O)COc1cccc(Cl)c1C#N
active: [1] 18.7 µM
not listed: [2] | [8] | [10]
inactive: all other assays above

O=C1C[C@@H](c2ccc(O)cc2)Oc2cc(O)cc(O)c21
not listed: [2] | [10]
inactive: all other assays above

CCC(=O)O[C@]1(C(=O)CO)CC[C@H]2[C@@H]3CCC4=CC(=O)CC[C@]4(C)[C@@H]3CC[C@@]21C
not listed: [9] | [10]
inactive: all other assays above

O=C(O)c1cc(-c2ccccc2)nc2ccccc12
not listed: [2] | [10]
inactive: all other assays above

C[C@@H]1CCN(C(=O)CC#N)C[C@H]1N(C)c1ncnc2[nH]ccc12
inactive: [1] | [2] | [3] | [7] | [6]

CC[C@@]1(O)C[C@H](O[C@H]2C[C@H](N(C)C)[C@H](O[C@H]3C[C@H](O)[C@H](O[C@H]4CCC(=O)[C@H](C)O4)[C@H](C)O3)[C@H](C)O2)c2c(cc3c(c2O)C(=O)c2c(O)cccc2C3=O)[C@@H]1C(=O)OC
active: [1] 2.35 µM
not listed: [2] | [8] | [10]
inactive: all other assays above

COc1cc2nc(-c3ccc(N4CCN(C)CC4)cc3)nc(NCCN3CCOCC3)c2cc1OC
active: [1] 0.0187 µM | [3] 0.235 µM | [9] 0.0544 µM | [7] 0.0418 µM | [4] 1.48 µM | [5] 3.32 µM | [6] 0.0469 µM | [8] 0.296 µM

COCCOC(=O)C1=C(C)NC2=C(C(=O)CC(c3ccccc3OC)C2)C1c1cccc(O)c1 (stereo not given)
inactive: [2] | [5]
active: [1] 13.2 µM | [9] 19.3 µM | [7] 18.7 µM | [4] 14.8 µM

CC(C)OC(=O)CCCC=CC[C@@H]1[C@H](C=C[C@@H](O)COc2cccc(C(F)(F)F)c2)[C@H](O)C[C@@H]1O
inactive: [1] | [4] | [5]
active: [2] 19.3 µM | [9] 24.3 µM | [7] 33.2 µM

OC[C@H]1O[C@@H](Oc2cc(O)cc(C=Cc3ccc(O)cc3)c2)[C@H](O)[C@@H](O)[C@H]1O
not listed: [5] | [9] | [10]
inactive: all other assays above

CC(C)(C)COc1ccc(-n2cc(C(=O)O)cn2)cc1C#N
not listed: [9] | [10]
inactive: all other assays above

O=c1cc(-c2ccc(O)cc2)oc2cc(O)cc(O)c12
inactive: [5]
active: [1] 3.32 µM | [3] 2.35 µM | [9] 3.06 µM | [7] 2.96 µM | [4] 18.7 µM

CC(=NNC(=S)N1CCC1)c1ccccn1
inactive: [10]
active: [1] 0.935 µM | [2] 0.0014 µM | [7] 0.003 µM | [4] 0.0235 µM

COc1ccc2cccc(CCNC(C)=O)c2c1
not listed: [2] | [10]
inactive: all other assays above

CC(=O)O[C@]1(C(C)=O)CC[C@H]2[C@@H]3C=C(Cl)C4=CC(=O)[C@@H]5C[C@@H]5[C@]4(C)[C@H]3CC[C@@]21C
inactive: [1] | [4]
active: [2] 12.3 µM | [9] 34.7 µM | [8] 18.8 µM

O=C(OCC#CCSc1nnc(-c2cccc3ccccc23)o1)c1cc2ccccc2s1
not listed: [2] | [10]
inactive: all other assays above

O=c1cc(-c2cccc3c2Sc2ccccc2S3)oc(N2CCOCC2)c1
inactive: [1] | [2] | [3] | [6]

CCC(=O)NC[C@H](Cc1ccc(OCCc2nc(-c3ccccc3)oc2C)cc1)NC(C)=CC(=O)c1ccc(C(F)(F)F)cc1
active: [1] 3.32 µM | [9] 12.2 µM
inactive: [3]

O=C(CCN1CCN(C(=O)OCc2cc(Cl)cc(Cl)c2)CC1)c1ccc2[nH]c(=O)oc2c1
not listed: [2] | [8] | [10]
inactive: all other assays above

O=C(O)c1ccc(-c2cc3cccnc3c(-c3ccc4nonc4c3)n2)cc1
active: [1] 20.9 µM | [2] 27.3 µM | [9] 27.3 µM | [7] 26.4 µM
inactive: [5] | [6]

Cn1cc(C=C2C(=O)Nc3cccnc32)c2ccccc21
not listed: [7] | [9] | [10]
inactive: all other assays above

O=C(O)[C@H]1O[C@H](Oc2cc3oc(-c4ccccc4)cc(=O)c3c(O)c2O)[C@H](O)[C@@H](O)[C@H]1O
inactive: [1] | [2] | [7] | [4] | [5]

CCCCCN(C)CCC(O)(P(=O)(O)O)P(=O)(O)O
not listed: [2] | [10]
inactive: all other assays above

Nc1ncnc2c1ncn2[C@@H]1O[C@H](CO)C[C@@H]1O
inactive: [1] | [3] | [7]
active: [9] 24.3 µM

O=c1cc(N2CCOCC2)oc2c(-c3cccc4c3sc3ccccc34)cccc12
inactive: [5]
active: [1] 14.8 µM | [3] 18.7 µM | [9] 7.69 µM | [7] 13.2 µM | [4] 14.8 µM

COc1ccc(-n2c(C)c([N+](=O)[O-])c3ccc(O)cc32)cc1
inactive: [1] | [3] | [9] | [4] | [5]

CN(C)C1CCN(C(=O)c2ccc(NC(=O)Nc3nc(N4CCOCC4)nc(N4CCOCC4)n3)cc2)CC1
active: [1] 0.187 µM | [3] 0.0526 µM | [9] 0.0217 µM | [7] 0.0662 µM | [4] 0.0935 µM | [8] 0.0935 µM | [10] 0.928 µM
inactive: [6]

O=C(O)CCc1nc(-c2ccccc2)c(-c2ccccc2)o1
not listed: [2] | [10]
inactive: all other assays above

CC(=O)c1ccc(S(=O)(=O)NC(=O)NC2CCCCC2)cc1
not listed: [2] | [10]
inactive: all other assays above

O=C(O)C=Cc1ccc(O)c(O)c1
active: [1] 3.72 µM | [7] 33.2 µM | [6] 23.5 µM
inactive: [3] | [4] | [5]

N#CC1(c2ccc(NC(=O)c3cccnc3NCc3ccncc3)cc2)CCCC1
inactive: [1] | [3] | [7] | [4] | [6] | [8]

C[C@]12CC[C@@H]3c4ccc(O)cc4CC[C@H]3[C@H]1C[C@@H](O)[C@H]2O
not listed: [2] | [10]
inactive: all other assays above

CO[C@H]1C=CC=C(C)C(=O)NC2=CC(=O)C(NCCN(C)C)=C(C[C@@H](C)C[C@H](OC)[C@@H](O)[C@@H](C)C=C(C)[C@@H]1OC(N)=O)C2=O
active: [1] 0.132 µM | [3] 0.132 µM | [9] 0.385 µM | [7] 0.0526 µM | [4] 18.7 µM | [6] 5.9 µM | [8] 0.59 µM

C[C@@H](O)[C@H]1C(=O)N2C(C(=O)O)=C(S[C@@H]3CN[C@H](C(=O)N(C)C)C3)[C@H](C)[C@H]12
not listed: [2] | [10]
inactive: all other assays above

COc1cccc(-c2cc(=O)c3ccccc3o2)c1N
active: [7] 13.2 µM
not listed: [2] | [4]
inactive: all other assays above

COc1ncc(-c2ccc3nccc(-c4ccnnc4)c3c2)cc1NS(=O)(=O)c1ccc(F)cc1F
active: [1] 0.105 µM | [3] 0.0372 µM | [9] 0.001 µM | [7] 0.372 µM | [6] 1.48 µM | [8] 0.0118 µM | [10] 0.465 µM
inactive: [5]

COc1ccc(-c2nc(N3CCOCC3)c3sc(CN(C)c4ncc(C(=O)NO)cn4)cc3n2)cn1
inactive: [5]
active: [1] 0.001 µM | [3] 0.001 µM | [9] 0.0011 µM | [7] 0.0166 µM | [4] 0.0296 µM | [6] 0.209 µM | [8] 0.0296 µM | [10] 0.928 µM

O=C(O)c1cc(O)c2c(c1)C(=O)c1cccc(O)c1C2=O
inactive: [1] | [3] | [9] | [7] | [5]

O=C(Nc1ccccc1-c1cn2c(CN3CCNCC3)csc2n1)c1cnc2ccccc2n1
active: [1] 20.9 µM | [3] 8.33 µM | [9] 27.3 µM | [7] 33.2 µM | [4] 23.5 µM | [6] 23.5 µM | [8] 20.9 µM

CN(C[C@@H]1COCCO1)S(=O)(=O)Nc1ccc2ccc3ncc(-c4cnn(C)c4)cc3c(=O)c2c1
inactive: [4] | [5] | [6]
active: [1] 14.8 µM | [3] 14.8 µM | [9] 1.22 µM

COc1cc2ncnc(Nc3ccc(F)c(Cl)c3)c2cc1OCCCN1CCOCC1
inactive: [6]
active: [1] 6.05 µM | [3] 34 µM | [9] 8.85 µM and 17.4 µM | [7] 6.79 µM and 23.7 µM | [4] 27 µM | [8] 17.1 µM | [10] 38 µM
